PubChem BioAssay AID1159580 (chemical genetic matrix, 2015)
The campaign covered roughly 5,500 compounds. About 2,000 (36%) were called active. About 18% were inconclusive and are not listed. No stated cut-off is given here; in the data, active means normalized growth mostly below about 0.91 (no sharp cut-off); inconclusive means no clear call, values can overlap the other calls; inactive means mostly above about 0.92. The list shows a part of the results.

Assay: chemical genetic growth profiling, strain panel (AID 1159580);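 further: tested at 20 µM; growth read once vehicle control cultures reached saturation at 30 °C; 1 = growth at the plate median or of vehicle wells; lower values mean less growth of the strain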
Settings: S. cerevisiae deletion strains, growth OD

Measured: normalized growth

CS(=N)(=O)CC[C@H](N)C(=O)O (stereo partly specified)
inactive: locus YAL013W, strain DEP1, hits give low values 0.995 | locus YAL040C, strain CLN3, hits give low values 0.993 | locus YCL061C, strain MRC1 (second series), hits give low values 0.997 | locus YDR150W, strain NUM1, hits give low values 1.02 | locus YDR363W, strain ESC2, hits give low values 0.962 | locus YER002W, strain NOP16, hits give low values 1 | locus YGR078C, strain PAC10, hits give low values 0.969 | locus YJR075W, strain HOC1, hits give low values 1.01 | locus YMR263W, strain SAP30, hits give low values 1.01 | locus YNL128W, strain TEP1, hits give low values 0.991 | locus YNL175C, strain NOP13, hits give low values 0.989 | locus YNL197C, strain WHI3, hits give low values 0.983 | locus YNL224C, strain SQS1, hits give low values 0.999 | locus YOR083W, strain WHI5 (second series), hits give low values 0.989 | locus YPL055C, strain LGE1, hits give low values 1 | locus YPL241C, strain CIN2, hits give low values 1
